This is an account of results in PubChem BioAssay (EPA / NIEHS).

Calls of active or inactive are those of the source. How the source made its calls: active means hit-call score of the fitted dose curve at least 0.9, where 1 is the maximum; inactive means score below 0.9.

The nature of this test: ATG_BRE_CIS: Attagene CIS-FACTORIAL HepG2 Assay for human Bone Morphogenetic Protein (BMP) Response Element (BRE) (AID 2282933). Conditions: HepG2 BMP response element reporter, Attagene transcription factor profiling; actives raise or lower the signal. How it is done: ATG_CIS is a cell-based, multiplexed-readout assay that uses HepG2, a human liver cell line, with measurements taken at 24 hours after chemical dosing in a 24-well plate.ATG_BRE_CIS is one of 52 assay component(s) measured or calculated from the ATG_CIS assay. It is designed to make measurements of mRNA induction, a form of inducible reporter, as detected with fluorescence intensity signals by Reverse transcription polymerase chain reaction (RT-PCR) and Capillary electrophoresis technology.Data from the assay component ATG_BRE_CIS was analyzed into 1 assay endpoint. This assay endpoint, ATG_BRE_CIS, was analyzed with bidirectional fitting relative to DMSO as the negative control and baseline of activity. Using a type of inducible reporter, measures of mRNA for gain or loss-of-signal activity can be used to understand the reporter gene at the transcription factor-level as they relate to the gene SMAD1. Furthermore, this assay endpoint can be referred to as a primary readout, because this assay has produced multiple assay endpoints where this one serves a reporter gene function. To generalize the intended target to other relatable targets, this assay endpoint is annotated to the dna binding intended target family, where the subfamily is Smad protein.
Human liver HepG2 cells are transiently transfected with multiple reporter transcription units (MRTUs) in 6-well plates using FuGene 6 reagent (Roche; 3 ml FuGene/1 mg DNA). The MRTU constructs are regulated by a cis-regulating element (promoter). […] A major difference between the CIS and TRANS system is that in CIS activities of endogenous TFs are measured, whereas the TRANS assay evaluates changes in activities of exogenous, chimeric NR-Gal4 proteins. […] At the end of 24 hour incubation, total RNA was isolated using TriZol reagent (Invitrogen). The isolated RNA is then reverse-transcribed using oligo(dT) primer and Mo-MLV reverse transcriptase (Invitrogen) with DNAse I (Ambion) treatment for 30 min. The one-tenth of the produced cDNA was amplified by PCR using Taq DNA polymerase (Invitrogen) and two reporter sequence-specific primers. The PCR products were fluorescently labeled by primer extension with 6-arboxyfluorescein (6-FAM) 5'-labeled reporter sequence-specific primer (2 min at 95 C, 20 s at 68 C and 10 min at 72 C) and these products were digested with 5U of HpaI (New England Biolabs) for 2h at 37 C. The fragments were purified using Qiaquick PCR columns (Qiagen), analyzed on an ABI 3130xL genetic analyzer (Applied Biosystems) with peak positions identified by using a set of X-rhodamine (ROX)-labeled MapMarker1000 molecular weight standards (BioVentures). The raw capillary electrophoresis data was processed using Attagraph software (Attagene).
Take `CC(C)(O)C#N`: the call was inactive. Usually AC50 stands for the midpoint of the concentration-response curve, whichever way the signal moves. Turning to `C=CC(=O)OCCO`, the AC50 is 36.9 µM (active). `ClC1=C(Cl)[C@]2(Cl)[C@@H]3[C@@H](Cl)[C@H](Cl)C[C@@H]3[C@@]1(Cl)C2(Cl)Cl`: the outcome was inactive. On the same count and under the same terms, the result for `CC1(C)CC(=O)CC(C)(C)N1[O]` reads “inactive”.

As for `O=C1Nc2ccc(Cl)cc2C(c2ccccc2)=NC1O` (stereo not given), the call was inactive. As to `CCc1cccc(C)c1N(C(=O)CCl)[C@@H](C)COC`, the compound was classed as inactive.

As for `O=c1[nH]c(Cl)c(Cl)cc1Cl`, the compound was called inactive. On to `Nc1ccc(-c2ccc(N)c(N)c2)cc1N`, for which the compound was called inactive. As for `[CH3][Sn]([Cl])([Cl])[Cl]`, the call was inactive. For the compound `COc1cc(OC)c(OC)cc1C=O`, the result was inactive.

Regarding `C[N+](C)=CCl`, the compound was classed as inactive. Take `N#CCNCC#N`: the compound was classed as inactive. In the case of `CCCCCCCCCCCC#N`, the call was inactive. Same read-out and setting: the entry for `CC(C)(c1cc(Cl)c(O)c(Cl)c1)c1cc(Cl)c(O)c(Cl)c1` is “inactive”; for `O=[N+]([O-])c1cc(C(F)(F)F)c(Cl)c([N+](=O)[O-])c1Cl` it is “inactive”; for `Nc1ccccc1C(=O)OCCc1ccccc1` it is “inactive”. On to `O=S(=O)(c1ccccc1)c1ccccc1`, for which the call was inactive. Turning to `CC(O)CN(CC(C)O)CC(C)O` (stereo not given), the result was inactive. For `CCOC(=O)C1OC1(C)c1ccccc1` (stereo not given), the compound was classed as inactive. For the compound `C[C@]12CC[C@H]3[C@@H](CC[C@@]45O[C@@H]4C(O)=C(C#N)C[C@]35C)[C@@H]1CC[C@@H]2O`, the compound was classed as inactive. In the case of `Cc1cc(C)c(C2=C(OC(=O)CC(C)(C)C)C3(CCCC3)OC2=O)c(C)c1`, the outcome was inactive. The same measure, in the same setting: the result for `O=P1(NCCCl)OCCCN1CCCl` (stereo not given) reads “inactive”; that for `CCCCCCCCCCCCCCCC[N+](C)(C)C`, “inactive”; that for `CC(C)[C@@H](C(=O)O[C@@H](C#N)c1cccc(Oc2ccccc2)c1)c1ccc(Cl)cc1`, “inactive”. As for `CCOP(=O)(OCC)OCC`, the compound was classed as inactive. For the compound `COCC(=O)N(c1c(C)cccc1C)N1CCOC1=O`, the compound was called inactive. Still for that read-out and setting: the result for `CC(C)CCCCCCCOC(=O)c1ccccc1C(=O)OCCCCCCCC(C)C` reads “inactive”; that for `CN(N=O)c1ccccc1`, “inactive”. Same read-out and setting: the result for `CC(C)CCCCCCCOP(=O)(Oc1ccccc1)Oc1ccccc1` reads “inactive”.

With `BrCBr`, the compound was classed as inactive. With `CSc1nc(N=[N+]=[N-])nc(NC(C)C)n1`, the call was inactive.

Turning to `CCC(=O)c1ccc(Cl)cc1`, the result was inactive. With `COC(C)(C)CCC[C@H](C)C/C=C/C(C)=C/C(=O)OC(C)C`, the AC50 is 84.6 µM (active). As to `CCC(Br)(CC)C(=O)NC(N)=O`, the result was inactive. Take `O=[N+]([O-])c1cc([N+](=O)[O-])c2ccccc2c1`: the outcome was inactive. In the case of `CC1OC(C)OC(C)O1` (stereo not given), the outcome was inactive. The same measure, in the same setting: the result for `O=[N+]([O-])O.O=[N+]([O-])O.[Cd]` reads “inactive”. For `CCCCNP(N)(N)=S`, the call was inactive. Regarding `CC(C)c1ccc(O)cc1`, the compound was classed as inactive. In the case of `N#CC(c1ccccc1)c1ccccc1`, the compound was classed as inactive.
